The list is not random: actives were taken first. Their share in the collection is about 7.3%.
ELG1 genotoxic: inducers of genotoxicity in HEK293T ELG1-luciferase cells; Potency, µM (top dose mostly 46 µM), usual class: activators; HEK293T ELG1-luciferase reporter, luminescence, 16 h; AID 504466; hit rate 1.3% among 330,000; further: nearly all actives have a fitted effect of over 60% in size
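HEK293T cells expressing luciferase-tagged ELG1 were treated with compound or DMSO for 16 hr at 37°C. Luciferase activity was then read after 30 min with ONE-Glo at room temperature; rising signal flags genetic stress.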
NPC1 promoter act: activators of NPC1 promoter; Huh7 NPC1 promoter luciferase reporter, 24 h; Potency, µM (highest dose often 9.22 µM), hits mostly activators; hit rate 2.4% among 320,000; further: nearly all actives have a fitted effect of over 60% in size
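Huh7 reporter cells (NPC1 promoter driving luciferase) are dosed with compound for 24 h at 37 °C, 5% CO2; luciferase detection reagent is then added and luminescence measured after 10 min at ambient temperature.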
SMN2 splice enh: enhancers of SMN2 splice variant expression; HEK293 SMN2-luciferase splicing reporter, luminescence, 30-36 h; Potency, µM (top dose mostly 46.1 µM), usual class: activators; hit rate 2.8% among 210,000; AID 1458; further: nearly all actives have a fitted effect of over 55% in size
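HEK293 cells carry an SMN2 […]–luciferase reporter in which exon 7 inclusion puts luciferase in frame. Cells were plated 10-12 h before compound addition, then incubated 30-36 h at 37C. ONE-Glo luminescence was read; sodium butyrate at 4.5 mM final served as control.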
FLuc counter: firefly luciferase modulation, counter-screen for miR-21 project. P08659. purified FLuc, Km substrates, luminescence inhibition. Potency, µM (titrated, usually from 57.5 µM), actives largely listed as inhibitors. hit rate 6.9% among 360,000. AID 588342; further: nearly all actives have a fitted effect of over 55% in size
Target sequence (P08659 whole entry, looked up): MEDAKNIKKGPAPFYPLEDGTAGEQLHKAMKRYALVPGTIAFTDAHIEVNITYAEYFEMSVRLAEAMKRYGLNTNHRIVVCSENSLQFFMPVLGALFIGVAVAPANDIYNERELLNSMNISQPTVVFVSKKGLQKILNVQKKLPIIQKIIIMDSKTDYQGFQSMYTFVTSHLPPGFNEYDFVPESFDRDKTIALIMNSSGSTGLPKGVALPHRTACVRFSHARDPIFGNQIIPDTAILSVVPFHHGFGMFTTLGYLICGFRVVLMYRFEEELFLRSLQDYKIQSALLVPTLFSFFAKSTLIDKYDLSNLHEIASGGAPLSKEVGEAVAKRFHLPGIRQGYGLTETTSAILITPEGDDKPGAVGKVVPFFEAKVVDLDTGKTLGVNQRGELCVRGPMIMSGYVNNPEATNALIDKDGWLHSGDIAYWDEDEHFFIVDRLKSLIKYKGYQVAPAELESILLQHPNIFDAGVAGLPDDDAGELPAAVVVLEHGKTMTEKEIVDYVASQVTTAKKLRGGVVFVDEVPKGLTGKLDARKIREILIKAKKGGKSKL
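Biochemical qHTS of compounds, final roughly 60 µM downward over six points, against 10 nM purified firefly luciferase using Km concentrations of substrates (10 uM D-luciferin, 10 uM ATP) in Tris acetate pH 7.5 buffer; luminescence output.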
Luc counter: Kinase-Glo luciferase inhibition (counter-screen); Q27757; hit rate 0.28% among 200,000; Kinase-Glo luciferase, ATP luminescence, 8 min; Potency, µM (highest dose often 38.3 µM), actives largely listed as inhibitors; further: nearly all actives have a fitted effect of over 60% in size
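Recombinant Kinase-Glo luciferase, 10 uM ATP (linear range), luciferin; imidazole pH 7.2 / KCl / MgCl2 / Tween / BSA buffer; 8 min RT; luminescence.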
Rab9 prom act: activates the Rab9 promoter; Potency, µM (titrated, usually from 9.22 µM), hits mostly activators; AID 485297; Huh7 Rab9 promoter-luciferase reporter, luminescence, 24 h; hit rate 2.8% among 320,000; further: nearly all actives have a fitted effect of over 60% in size
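Quantitative HTS format; Huh7 Rab9-luciferase reporter cells (1500/well) receive compound 2 h post-plating, incubate 24 h at 37 °C, then get luciferase reagent for 10 min before luminescence reading.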
Numbers stand for hits; [ ] = remark or other dose. The call rests on the fitted dose curve; in most records, active means well fitted curve in the direction sought with a large enough effect; inconclusive means small, poorly fitted or top-dose-only effect, or another doubt; inactive means no such curve, though single readings can be large; an effect the other way counts as inactive or inconclusive.

Results for CCCCN(C)CCCNC(=O)C1CCN(S(=O)(=O)CC)CC1 ?
FLuc counter: inactive

What do the screens show for `Cc1ccc(Cn2c(CO)cnc2SCc2cccc(F)c2)cc1`?
FLuc counter: inactive

What do the screens show for `Fc1cccc2sc(Nc3nc4c(F)cccc4s3)nc12`?
ELG1 genotoxic: inactive; NPC1 promoter act: inconclusive; SMN2 splice enh: 15.8µM; FLuc counter: 4.26µM; Luc counter: inactive; Rab9 prom act: inconclusive

Results for COC(=O)N/N=C/c1ccccc1 ?
ELG1 genotoxic: inactive; NPC1 promoter act: inactive; SMN2 splice enh: inactive; FLuc counter: inactive; Luc counter: inactive; Rab9 prom act: inactive

How did CC(C)(C)NC(=O)NC(=O)COc1ccccc1C#N do in these assays?
ELG1 genotoxic: 1.3µM; NPC1 promoter act: 3.98µM; SMN2 splice enh: inconclusive; FLuc counter: 8.49µM; Luc counter: inconclusive; Rab9 prom act: 1.58µM

Results for Cc1ccc(OC(=O)c2ccc(S(=O)(=O)N(C)C)cc2)c(-n2nc3ccccc3n2)c1 ?
ELG1 genotoxic: inconclusive; NPC1 promoter act: 3.98µM; SMN2 splice enh: inconclusive; FLuc counter: inconclusive; Luc counter: inactive; Rab9 prom act: 1.41µM

Results for COc1ccc2c(c1)O[C@@H](c1ccc3c(c1)OCO3)[C@H](OC(=O)NC1CCCC1)C2=O ?
SMN2 splice enh: inactive; Luc counter: inactive

Results for O=c1cc(-c2ccccc2)nc2nc(SCc3ccccc3)[nH]n12 ?
ELG1 genotoxic: inactive; NPC1 promoter act: inactive; SMN2 splice enh: inactive; FLuc counter: 27µM; Luc counter: inactive; Rab9 prom act: inactive

How did CCN(CC)c1ccc(NC(=O)CSC(=O)c2ccccc2)cc1 do in these assays?
ELG1 genotoxic: inactive

Results for COc1ccc(-c2noc(-c3ccccc3NC(=O)c3cc(OC)c(OC)c(OC)c3)n2)cc1 ?
FLuc counter: inactive

How did Cc1cccc(-c2cc3nc(-c4ccccc4)cc(=O)n3[nH]2)c1 do in these assays?
ELG1 genotoxic: inconclusive; NPC1 promoter act: 2µM; FLuc counter: 7.6µM; Rab9 prom act: 2.8µM

Results for CCC(C(=O)NCc1ccc(OC)c(OC)c1)n1nc(C)c2c(C)n(-c3ccc(C)cc3)nc2c1=O (configuration not stated) ?
FLuc counter: inactive

What do the screens show for `C=CCNC(=O)c1cc(-c2ccc(Br)cc2)on1`?
ELG1 genotoxic: inconclusive; NPC1 promoter act: 1.26µM; SMN2 splice enh: 11.2µM; FLuc counter: inconclusive; Luc counter: inactive; Rab9 prom act: 0.794µM

What do the screens show for `CCn1c(=O)cc(OCC(=O)N2CCN(c3ccc(C)cc3)C(C)C2)c2ccccc21` (configuration not stated)?
SMN2 splice enh: inactive; FLuc counter: inactive

Results for CC(=O)Cn1cnc2c(sc3nc(C)cc(C)c32)c1=O ?
ELG1 genotoxic: inconclusive; NPC1 promoter act: inactive; FLuc counter: 15.1µM; Rab9 prom act: inactive

What do the screens show for `CC(=O)c1c(C)[nH]c(C(=O)Nc2cccc(S(=O)(=O)N(C)c3ccccc3)c2)c1C`?
ELG1 genotoxic: inactive; NPC1 promoter act: inactive; FLuc counter: inactive; Rab9 prom act: inactive

Results for Cc1ccc(C(=O)CNc2ccccc2)cc1 ?
ELG1 genotoxic: inconclusive; NPC1 promoter act: inactive; FLuc counter: 9.5µM; Rab9 prom act: inactive

Results for O=C(NCCO)c1ccc2c3n(nc2c1)-c1ccc(Cl)cc1CO3 ?
ELG1 genotoxic: inconclusive; NPC1 promoter act: 2µM; FLuc counter: 6µM; Rab9 prom act: 3.5µM

How did O=C(Oc1cccnc1)c1ccc(Cl)c(Cl)c1 do in these assays?
ELG1 genotoxic: inactive; NPC1 promoter act: inactive; SMN2 splice enh: inactive; FLuc counter: inconclusive; Luc counter: inactive; Rab9 prom act: inactive

How did c1ccc(Sc2ncnc3c2oc2ccccc23)cc1 do in these assays?
ELG1 genotoxic: inconclusive; NPC1 promoter act: inconclusive; SMN2 splice enh: inconclusive; FLuc counter: 8.5µM; Luc counter: inactive; Rab9 prom act: inconclusive

Results for CC(C)CN1C(=O)c2ccc(NC(=O)c3ccco3)cc2C1=O ?
ELG1 genotoxic: inactive; NPC1 promoter act: inconclusive; FLuc counter: 19µM; Luc counter: inactive; Rab9 prom act: inconclusive

How did O=C(Nc1ccc(F)c(Cl)c1)N1CCN(C(=O)c2nsc3ccccc23)CC1 do in these assays?
SMN2 splice enh: inactive; FLuc counter: inactive

What do the screens show for `O=C(CSc1nc2ccccc2n1Cc1cccc(C(F)(F)F)c1)NCc1ccccc1`?
FLuc counter: inactive

Results for CC(C)c1nn2c(N)c(/C=C3\C=Nc4ccccc43)c(=O)nc2s1 ?
ELG1 genotoxic: inactive; NPC1 promoter act: inactive; FLuc counter: inconclusive; Rab9 prom act: inactive

How did COc1cc(Cl)ccc1OCc1cc(C(=O)NCc2cc(C(C)C)no2)no1 do in these assays?
ELG1 genotoxic: inconclusive; NPC1 promoter act: inconclusive; FLuc counter: 9.5µM; Rab9 prom act: 1.3µM

What do the screens show for `COC(=O)C1=C(C(=O)OC)[C@@H]2N(C)c3ccc(OC)cc3[C@@]23C[C@@H](C(=O)OC)N(S(=O)(=O)c2cccs2)C3=N1`?
SMN2 splice enh: inactive[9.22 µM]; Luc counter: inactive[7.66 µM]

Results for Cc1ccc(C(=O)COC(=O)c2cc(-c3ccc(Cl)cc3)nc3ccccc23)cc1 ?
SMN2 splice enh: inactive; FLuc counter: inactive

How did C=CCNC(=O)/C(C#N)=C/c1ccc(SC)cc1 do in these assays?
ELG1 genotoxic: inactive; NPC1 promoter act: inactive; SMN2 splice enh: inactive; FLuc counter: 12µM; Luc counter: inactive; Rab9 prom act: inactive

Results for CCSc1ncc(/C=N/Nc2ccc(F)cc2)n1C ?
ELG1 genotoxic: inactive; NPC1 promoter act: inconclusive; SMN2 splice enh: 11.2µM; FLuc counter: 10.7µM; Luc counter: inactive; Rab9 prom act: inconclusive

How did O=C(CSc1nncs1)NC(=O)Nc1ccc2c(c1)OCCO2 do in these assays?
ELG1 genotoxic: inconclusive; NPC1 promoter act: inconclusive; FLuc counter: 15µM; Rab9 prom act: 3.5µM

How did Cc1ccccc1NC(=O)/C(C#N)=C\c1cc(C)n(-c2ccc(C(=O)O)cc2)c1C do in these assays?
ELG1 genotoxic: inactive; NPC1 promoter act: inactive; FLuc counter: inactive; Rab9 prom act: inactive

How did Cc1ccc(-c2noc(C3CCCN(C(=O)c4cccc([N+](=O)[O-])c4)C3)n2)o1 (configuration not stated) do in these assays?
ELG1 genotoxic: inactive; NPC1 promoter act: inconclusive; FLuc counter: inactive; Rab9 prom act: inconclusive

Assay outcomes (PubChem BioAssay)
